The values below come from PubChem BioAssay.

Values joined by “and” are separate entries in the source; they are usually repeats but may differ in a detail not shown here. Equal entries are not always repeated. Values without a mark were called inactive.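 Rule for the calls, unless noted: active = z-score of at least 1.8 in each of two replicates, scored against plate mean and spread of sample wells; inactive = the rest.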

The target of the first experiment is NAD(+) hydrolase SARM1 (Homo sapiens) (UniProt Q6SZW1). Description: blocking NAD cleavage by SARM1 SAM-TIR – cell lysate, NAD-Glo luminescence (AID 1508614;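 active = compound whose remaining NAD level is above about 45 nM, limit read from the data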;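 note: higher remaining NAD means stronger inhibition of SARM1 NADase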). The following applies: SAM-TIR HEK293T lysate NADase, at 1 µM, active compounds read high.
Sequence of NAD(+) hydrolase SARM1 (Homo sapiens) (Q6SZW1 whole entry, looked up): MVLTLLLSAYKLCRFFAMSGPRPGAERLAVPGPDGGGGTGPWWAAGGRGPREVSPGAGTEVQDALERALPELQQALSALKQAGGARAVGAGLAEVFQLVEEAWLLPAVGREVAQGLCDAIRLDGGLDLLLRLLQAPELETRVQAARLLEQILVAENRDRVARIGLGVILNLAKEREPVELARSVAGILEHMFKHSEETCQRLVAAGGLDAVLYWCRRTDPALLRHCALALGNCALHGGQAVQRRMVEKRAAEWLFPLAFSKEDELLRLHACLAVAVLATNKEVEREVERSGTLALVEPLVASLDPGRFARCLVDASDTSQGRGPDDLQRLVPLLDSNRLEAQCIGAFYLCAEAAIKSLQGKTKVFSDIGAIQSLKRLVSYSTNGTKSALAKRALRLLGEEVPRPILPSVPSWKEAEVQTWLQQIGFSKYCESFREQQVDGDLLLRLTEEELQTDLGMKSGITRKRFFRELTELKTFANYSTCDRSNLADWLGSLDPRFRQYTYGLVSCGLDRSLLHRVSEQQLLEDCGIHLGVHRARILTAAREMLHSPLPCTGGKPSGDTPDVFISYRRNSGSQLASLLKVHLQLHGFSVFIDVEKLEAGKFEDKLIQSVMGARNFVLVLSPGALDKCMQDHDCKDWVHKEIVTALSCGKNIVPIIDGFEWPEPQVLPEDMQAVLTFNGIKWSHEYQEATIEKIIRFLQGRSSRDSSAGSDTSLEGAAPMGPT
In the case of `CCCCCC(C)N` (centres undefined), the remaining NAD is 10 nM. On to `C#C[C@]1(O)CC[C@H]2[C@@H]3CCc4cc(O)ccc4[C@H]3CC[C@@]21C`, for which the remaining NAD is 10 nM. For `O=C(O)CSCC(=O)NC1CCSC1=O` (centres undefined), the remaining NAD is 10 nM.

On to `COc1cc2c(N3CCN(C(=O)Nc4ccc(OC(C)C)cc4)CC3)ncnc2cc1OCCCN1CCCCC1`, for which the remaining NAD is 10 nM. As for `O=C(O)CCCCC1CCSS1` (centres undefined), the remaining NAD is 10 nM.

For another experiment, the target named is Mitogen-activated protein kinase 7 (Homo sapiens) (UniProt Q13164). In words: Gal4-ERK5 driven luciferase induction – cell-based, HTS, primary screen (AID 1508626;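 active = luciferase signal above three times the same-plate solvent-only control wells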;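 note: luciferase driven by Gal4-ERK5 fusion binding five Gal4 sites before minimal TATA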). The following applies: HeLa Gal4-ERK5 transactivation, 18 h, at 5 µM, active compounds read high.
Sequence of Mitogen-activated protein kinase 7 (Homo sapiens) (Q13164 whole entry, looked up, the tested form may be a part): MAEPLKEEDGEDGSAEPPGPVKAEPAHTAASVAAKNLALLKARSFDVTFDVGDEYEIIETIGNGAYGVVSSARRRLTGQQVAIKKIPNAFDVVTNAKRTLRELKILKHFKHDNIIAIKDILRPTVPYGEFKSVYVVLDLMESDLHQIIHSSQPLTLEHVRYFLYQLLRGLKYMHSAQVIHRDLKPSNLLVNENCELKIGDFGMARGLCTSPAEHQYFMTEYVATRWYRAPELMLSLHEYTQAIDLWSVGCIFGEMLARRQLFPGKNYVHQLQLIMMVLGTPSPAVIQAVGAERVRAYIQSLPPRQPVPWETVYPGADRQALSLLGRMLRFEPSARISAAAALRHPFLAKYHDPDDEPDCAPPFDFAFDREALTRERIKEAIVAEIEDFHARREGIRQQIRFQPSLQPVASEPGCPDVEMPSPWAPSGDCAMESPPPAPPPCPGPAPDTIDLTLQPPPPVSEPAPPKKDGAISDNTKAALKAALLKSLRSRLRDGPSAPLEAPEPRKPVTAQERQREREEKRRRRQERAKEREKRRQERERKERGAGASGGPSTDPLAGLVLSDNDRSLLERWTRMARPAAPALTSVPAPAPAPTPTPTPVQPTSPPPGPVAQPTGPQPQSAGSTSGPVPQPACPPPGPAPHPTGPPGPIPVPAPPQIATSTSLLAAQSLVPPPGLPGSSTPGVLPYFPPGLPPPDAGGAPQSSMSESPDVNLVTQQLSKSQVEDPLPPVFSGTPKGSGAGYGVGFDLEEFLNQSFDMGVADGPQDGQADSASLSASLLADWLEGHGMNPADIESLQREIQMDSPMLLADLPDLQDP
Take `CC(C)N=C(N)/N=C(\N)Nc1ccc(Cl)cc1`: the luciferase signal is 84 AU. On the same count and under the same terms, in the case of `CN1CCC(=C2c3ccccc3CCc3sccc32)CC1` it was 76 AU; in that of `C#C[C@]1(O)CC[C@H]2[C@@H]3CCc4cc(O)ccc4[C@H]3CC[C@@]21C`, 76 AU.

Test system in another experiment: not listed separately
In words: galactose survival enhancers in mitochondrial complex I cybrids – cell-based, galactose medium, ATP luminescence, primary screen (AID 1645843).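 Note: positive z means more ATP and so rescue of galactose-driven cybrid death.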 The following applies: complex I mutant cybrid cells, 72 h, active compounds read high.
Regarding `O=C(c1ccc(F)cc1)C1CCN(CCn2c(=S)[nH]c3ccccc3c2=O)CC1`, the z-score was -0.715 and -0.61. Same read-out and setting: in the case of `Cc1ccc(NC(=O)c2ccc(CN3CCN(C)CC3)cc2)cc1Nc1nccc(-c2cccnc2)n1` it was -1.09 and -0.785. Still for that read-out and setting: the result for `C[C@]12C[C@H](O)[C@H]3[C@@H](CCC4=CC(=O)CC[C@@]43C)[C@@H]1CC[C@@H]2C(=O)CO` reads -0.085 and -0.065; that for `CC1CCN(CCCC(=O)c2ccc(F)cc2)CC1`, 0.28 and -0.14; that for `CNCC(O)c1ccc(O)c(O)c1` (centres undefined), -1.02 and -0.655.

Turning to `CCN(CC)CC1CCCCN1CC(=O)N1c2ccccc2C(=O)Nc2cccnc21` (centres undefined), the z-score is 0.18 and -0.135.
